# Experimental data: ChEMBL document CHEMBL3988442, “University of Dundee, Small-Polar-MMV Screening Library” (2021)
# In all, about 66,000 compounds went through this assay and about 960 (1.5%) showed an effect of 50% or more. What follows is part of a selection rich in strong results, with near analogues and random picks from the rest.
# Test system: Trypanosoma brucei
# Experiment: Trypanosoma brucei 72 hour study
# Assay type: functional, organism-based
# Parameters: scale not given: in the data most compounds retested in dose-response had high values
compound,measurement,setting,value
CCn1ncc2c1C(COC)N(C(=O)CCc1ccccc1)CC2.O=C(O)C(F)(F)F (stereo not drawn),Percent Effect,"30.3 µM, […]",-62.76%
COC[C@@]12CC[C@@H](N3CCOCC3)C[C@H]1CCN(c1ncccc1C)C2,Percent Effect,"30.3 µM, […]",-4.564%
COC[C@@]12CC[C@@H](N3CCOCC3)C[C@H]1CCN(c1ncccc1F)C2,Percent Effect,"30.3 µM, […]",8.261%
COC[C@@]12CC[C@@H](N3CCOCC3)C[C@H]1CCN(c1ncccc1Cl)C2,Percent Effect,"30 µM, 30.03 µM",81.93%
Cl.Cl.O=C(CN1CCN(CC(O)C2CC2)CC1)NCc1ccccc1 (stereo not drawn),Percent Effect,"30.3 µM, […]",-20.63%
Cn1ccc(CN2CCCC23CCN(Cc2cccc(F)c2)CC3)n1.O=C(O)C(F)(F)F.O=C(O)C(F)(F)F,Percent Effect,"30.3 µM, […]",-80.78%
CCc1cc(C(F)(F)F)c2c(C3CCN(C(=O)COC)CC3)noc2n1,Percent Effect,"30.3 µM, […]",11.66%
O=C(N[C@@H]1CN(CCc2ccc(F)cc2)C[C@H]1O)c1cscn1,Percent Effect,"30.3 µM, […]",8.587%
O=C(O)C(F)(F)F.O=C(O)C(F)(F)F.O=C(c1cccnc1)N1CCn2cc(CN3CCCC3)nc2C1,Percent Effect,"30.3 µM, […]",-57.28%
N#CC1(C(=O)NCCCNc2ccc(C(F)(F)F)cn2)CCCC1,Percent Effect,"30 µM, 30.03 µM",104.7%
O=C(NCCCNc1ccc(C(F)(F)F)cn1)c1ccccc1,Percent Effect,10 µM,-30.72%
N#Cc1ccc(C(=O)NCCCNc2ccc(C(F)(F)F)cn2)cc1,Percent Effect,"30 µM, 30.03 µM",0.4176%
CCCN1C(=O)[C@H]2CC[C@@H]1CN(S(=O)(=O)c1cccc(Cl)c1)C2,Percent Effect,"30.3 µM, […]",-12.81%
Cc1cccc(CN2CCc3onc(CO)c3C2)n1.O=C(O)C(F)(F)F,Percent Effect,"30.3 µM, […]",-52.13%
O=C(O)C(F)(F)F.O=C(O)C(F)(F)F.c1cncc(OCc2noc3c2CN(Cc2ccsc2)CC3)c1,Percent Effect,"30 µM, 30.03 µM",-15.24%
O=C(Nc1ccccc1)c1nn(C2CCS(=O)(=O)C2)c2c1CCCC2 (stereo not drawn),Percent Effect,"30 µM, 30.03 µM",23.09%
O=C(Nc1ccc(Cl)cc1)c1nn(C2CCS(=O)(=O)C2)c2c1CCCC2 (stereo not drawn),Percent Effect,"30 µM, 30.03 µM",-43.99%
O=C(Nc1cccc(Cl)c1)c1nn(C2CCS(=O)(=O)C2)c2c1CCCC2 (stereo not drawn),Percent Effect,"30 µM, 30.03 µM",73.39%
Cc1[nH]c2ccc(CNc3cc(C#N)ccn3)cc2c1C,Percent Effect,"30 µM, 30.03 µM",39.43%
COCC(C)NCc1ccc2[nH]c(C)c(C)c2c1 (stereo not drawn),Percent Effect,"30 µM, 30.03 µM",2.897%
Cc1[nH]c2ccc(CNc3cc(C(N)=O)ccn3)cc2c1C,Percent Effect,"30 µM, 30.03 µM",60.58%
CSCC(C)NCc1ccc2[nH]c(C)c(C)c2c1 (stereo not drawn),Percent Effect,"30 µM, 30.03 µM",-11.75%
Cc1[nH]c2ccc(CNc3cc(C(=O)NC(C)C)ccn3)cc2c1C,Percent Effect,"30 µM, 30.03 µM",50.33%
COC(=O)C(C)NCc1ccc2[nH]c(C)c(C)c2c1 (stereo not drawn),Percent Effect,"30 µM, 30.03 µM",-35.15%
NC[C@H]1CC[C@H](C(NC(=O)CC2CCCCC2)c2ccccn2)CC1 (stereo partly drawn),Percent Effect,"30.3 µM, […]",-8.457%
COc1cnc(C2(O)CCN(C(=O)c3ccccn3)CC2)c(OC)n1,Percent Effect,"30.3 µM, […]",-9.61%
COc1c(CNCCNC(=O)c2cccc(C)c2)c(C)nn1C.Cl,Percent Effect,"30.3 µM, […]",0.1013%
O=C(NCC1CC1)[C@H]1C[C@@H]2CN(C(=O)NCc3ccccc3)C[C@H]1O2,Percent Effect,"30 µM, 30.03 µM",46.62%
COc1cccc(-c2n[nH]cc2CNC2CCN(C(C)C)CC2)c1.Cl,Percent Effect,"30 µM, 30.03 µM",-15.13%
COc1c(CNC2CCOc3ccccc32)c(C(C)C)nn1C (stereo not drawn),Percent Effect,"30 µM, 30.03 µM",25.19%
CC(C)c1nn(C)c(N(C)C)c1CNC1CCOc2ccccc21 (stereo not drawn),Percent Effect,"30 µM, 30.03 µM",-51.78%
CC(C)c1nn(C)c(Cl)c1CNC1CCOc2ccccc21.Cl (stereo not drawn),Percent Effect,"30 µM, 30.03 µM",55.88%
CN1CC(=O)N(c2cccc(F)c2)CC12CCN(CC1CCOCC1)C2.O=C(O)C(F)(F)F.O=C(O)C(F)(F)F (stereo not drawn),Percent Effect,"30 µM, 30.03 µM",9.991%
COc1ccc(C2=Nn3c(CN)nnc3-c3ccccc3C2)cc1,Percent Effect,"30 µM, 30.03 µM",2.28%
COc1ncccc1C(=O)N1CCCC(n2ccnc2C)C1 (stereo not drawn),Percent Effect,"30.3 µM, […]",-7.34%
Cc1ccoc1C(=O)NC1CCN(Cc2ccccc2F)CC1,Percent Effect,10 µM,-23.23%
same,Percent Effect,"30.3 µM, […]",4.829%
O=C(NC1CCN(Cc2cccc3c2OCCO3)CC1)c1cccs1,Percent Effect,10 µM,10.83%
same,Percent Effect,"30.3 µM, […]",7.019%
Cc1ccc(C(=O)NC2CCN(Cc3cccc4c3OCCO4)CC2)s1,Percent Effect,10 µM,-2.683%
same,Percent Effect,"30.3 µM, […]",68.24%
Cc1ccoc1C(=O)NC1CCN(Cc2cccc3ccccc23)CC1,Percent Effect,10 µM,-9.27%
same,Percent Effect,"30.3 µM, […]",57.41%
Cc1ccoc1C(=O)NC1CCN(Cc2ccccc2C#N)CC1,Percent Effect,10 µM,15.78%
same,Percent Effect,"30.3 µM, […]",-0.9403%
CC(C)C(=O)NC1CCN(Cc2cccc3c2OCCO3)CC1,Percent Effect,"30 µM, 30.03 µM",-15.03%
O=C(O)C(F)(F)F.O=C(c1ccc(F)cc1)N1CCC2(CCN(Cc3ccccn3)C2=O)C1 (stereo not drawn),Percent Effect,"30 µM, 30.03 µM",-50.24%
Cc1csc2ncc(-c3ccnc(N4CCC[C@H](C(N)=O)C4)n3)c(=O)n12,Percent Effect,"30.3 µM, […]",-8.345%
CCN(CC)Cc1cn2c(n1)CN(C1CCOC1)CC2.O=C(O)C(F)(F)F.O=C(O)C(F)(F)F (stereo not drawn),Percent Effect,"30.3 µM, […]",-56.79%
Cc1ccccc1C(N)c1ccncc1.Cl (stereo not drawn),Percent Effect,"30.3 µM, […]",-1.36%
CCOc1c(F)cccc1C(=O)N(CC)C(C)c1ccncc1 (stereo not drawn),Percent Effect,"30.3 µM, […]",3.975%
CCOc1c(F)cccc1C(=O)N(c1cccnc1)C(C)C,Percent Effect,"30.3 µM, […]",99.6%
CCOc1c(F)cccc1C(=O)N(CC)C(C)c1cccnc1 (stereo not drawn),Percent Effect,"30.3 µM, […]",6.068%
Cc1cc(C(=O)N2CCC3(CC2)C(=O)N(C)CCN3CC(C)C)c(C)o1.O=C(O)C(F)(F)F,Percent Effect,"30.3 µM, […]",2.031%
CCOC(=O)[C@]12CCCN(Cc3cccs3)C[C@H]1CN(C(C)C)C2.O=C(O)C(F)(F)F.O=C(O)C(F)(F)F,Percent Effect,"30.3 µM, […]",-11.59%
Cc1cc(=O)n2nc(Oc3ccc(Cl)c(C)c3)sc2n1,Percent Effect,"30 µM, 30.03 µM",-32.75%
Cc1cc(=O)n2nc(Oc3cc(Cl)cc(Cl)c3)sc2n1,Percent Effect,"30 µM, 30.03 µM",-23.2%
Cc1cc(=O)n2nc(Oc3ccc(F)c(F)c3)sc2n1,Percent Effect,"30 µM, 30.03 µM",-14.16%
Cc1cc(=O)n2nc(Oc3ccc(C#N)cc3Cl)sc2n1,Percent Effect,"30 µM, 30.03 µM",98.96%
Cc1cc(=O)n2nc(Oc3cccc(C(N)=O)c3)sc2n1,Percent Effect,"30 µM, 30.03 µM",-16.62%
Cc1cc(=O)n2nc(Oc3cccc(I)c3)sc2n1,Percent Effect,"30 µM, 30.03 µM",99.1%
CN1CCCCCC1C(=O)N1CCN(c2ccccc2C#N)CC1 (stereo not drawn),Percent Effect,"30 µM, 30.03 µM",14.65%
COc1ncccc1CNC(=O)NCc1ccco1,Percent Effect,10 µM,-3.742%
same,Percent Effect,"30.3 µM, […]",11.99%
Cc1ccc(CN2CC[C@H]3[C@H](CC(Cn4cccn4)N3C)C2)s1.O=C(O)C(F)(F)F.O=C(O)C(F)(F)F.O=C(O)C(F)(F)F (stereo partly drawn),Percent Effect,"30.3 µM, […]",2.612%
O=C(CC1CC1)N1CC[C@@H]2[C@H](CC1)N(Cc1cccnc1)CCS2(=O)=O.O=C(O)C(F)(F)F.O=C(O)C(F)(F)F,Percent Effect,"30.3 µM, […]",-63.96%
Cc1cccc(OC2CCN(c3nccnc3C#N)CC2)n1,Percent Effect,"30.3 µM, […]",-52.89%
Cc1cccc(OC2CCN(c3ncc(C#N)cc3Cl)CC2)n1,Percent Effect,"30.3 µM, […]",2.665%
Cc1cccc(OC2CCN(c3ccc(C#N)cn3)CC2)n1,Percent Effect,"30.3 µM, […]",86.54%
CCn1cc(NS(=O)(=O)c2ccc(Br)s2)c(C(N)=O)n1,Percent Effect,"30 µM, 30.03 µM",-24.98%
O=C(Nc1cnccn1)[C@H]1CC[C@@H]2[C@@H](CCN2Cc2ccoc2)O1.O=C(O)C(F)(F)F,Percent Effect,"30.3 µM, […]",-117.8%
COc1cc(F)ccc1N(C)Cc1ccncc1,Percent Effect,"30 µM, 30.03 µM",-66.27%
COc1cc(F)ccc1N(C)Cc1cccnc1,Percent Effect,"30 µM, 30.03 µM",-106.7%
COc1cc(F)ccc1N(C)Cc1ccccn1,Percent Effect,"30 µM, 30.03 µM",73.53%
Cc1c(-c2cccs2)nn2c(O)c3c(nc12)CN(C(=O)C1CC1)C3,Percent Effect,"30.3 µM, […]",9.41%
Cc1ccc(N2CCN(C(=O)CCc3n[nH]c(C)c3C)CC2=O)cc1,Percent Effect,"30 µM, 30.03 µM",-42.04%
CS(=O)(=O)N1C[C@@H]2CC[C@H](C1)N(Cc1ccsc1)C2,Percent Effect,"30 µM, 30.03 µM",-69.04%
CN(C)S(=O)(=O)N1C[C@@H]2CC[C@H](C1)N(Cc1ccc(F)c(F)c1)C2,Percent Effect,"30 µM, 30.03 µM",-42.84%
CC(=O)c1cc(CN2C[C@H]3CC[C@@H]2CN(S(C)(=O)=O)C3)cs1,Percent Effect,"30 µM, 30.03 µM",91.04%
CN(C)S(=O)(=O)N1C[C@@H]2CC[C@H](C1)N(Cc1ccc3nsnc3c1)C2,Percent Effect,"30 µM, 30.03 µM",2.112%
CS(=O)(=O)N1C[C@@H]2CC[C@H](C1)N(Cc1ccc3nsnc3c1)C2,Percent Effect,"30 µM, 30.03 µM",-23.46%
CC(=O)c1cc(CN2C[C@H]3CC[C@@H]2CN(S(=O)(=O)N(C)C)C3)cs1,Percent Effect,"30 µM, 30.03 µM",79.15%
CC(C)(C)C(CCO)NC(=O)Nc1ccncc1 (stereo not drawn),Percent Effect,"30.3 µM, […]",-3.299%
COCCCNC(=O)CCn1nc(C)c2ccccc21,Percent Effect,"30 µM, 30.03 µM",61.88%
COCCCNC(=O)CCn1ncc2c(Cl)cccc21,Percent Effect,"30.3 µM, […]",-21.64%
CCOCCCNC(=O)CCCC(=O)n1nc(C)c2ccccc21,Percent Effect,"30 µM, 30.03 µM",-9.537%
Nc1ccc(C(=O)N2CCCC(C(=O)CCc3ccccc3)C2)cn1 (stereo not drawn),Percent Effect,"30 µM, 30.03 µM",42.45%
Cn1cc(N2CC3(CCN(Cc4ccoc4)CC3)OCC2=O)cn1.O=C(O)C(F)(F)F,Percent Effect,"30 µM, 30.03 µM",-14.91%
CCOC(=O)c1n[nH]cc1-c1cncn1CCn1nc(C)c(C)c1C.Cl,Percent Effect,"30.3 µM, […]",-11.29%
Cc1ncsc1C(=O)NC1CCN(CC(=O)N(C)c2ccccc2)CC1,Percent Effect,"30 µM, 30.03 µM",32.24%
Cc1ncsc1C(=O)NC1CCN(CC(N)=O)CC1,Percent Effect,"30.3 µM, […]",10.5%
Cc1ncsc1C(=O)NC1CCN(CC(=O)NCc2ccccc2)CC1,Percent Effect,"30 µM, 30.03 µM",57.29%
O=C(c1coc(COc2cccc3cnccc23)n1)N1CCSCC1,Percent Effect,"30.3 µM, […]",-189.8%
O=C(c1coc(COc2cccc3cnccc23)n1)N1CCCCCC1,Percent Effect,"30.3 µM, […]",-73.19%
CC1CCCCN1C(=O)c1coc(COc2cccc3cnccc23)n1 (stereo not drawn),Percent Effect,"30.3 µM, […]",103.3%
Cc1cccc(N2CCN(C(=O)CCc3c(C)noc3Cl)CC2)c1,Percent Effect,"30.3 µM, […]",55.23%
Cc1noc(Cl)c1CCC(=O)N1CCN(c2ccccc2)CC1,Percent Effect,"30.3 µM, […]",16.11%
Cc1noc(Cl)c1CCC(=O)N1CCN(c2ncccn2)CC1,Percent Effect,"30 µM, 30.03 µM",-22.8%
